Results as given in PubChem BioAssay (EPA / NIEHS).
Active and inactive are the calls of the source. Rule for the calls: active = hit-call score of the fitted dose curve at least 0.9, where 1 is the maximum; inactive = score below 0.9.

experiment: CCTE_Padilla_ZF_Score.Position: CCTE's 144 Hour Post-fertilization zebrafish Assay Score for Position, Padilla Lab (AID 2284409)
Outline: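 Wild-type zebrafish embryos (with chorions) exposed singly from 6–8 hpf in sealed wells of Hanks' solution at 26C, rinsed at 5 dpf. At 6 dpf, blinded assessors scored abnormal water-column position by brightfield stereomicroscopy, relative to DMSO.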

SMILES	outcome	AC50
OCC(F)(F)OC(F)(F)C(F)(F)OC(F)(F)C(F)(F)OC(F)(F)CO	inactive	–
OCC(F)(F)OC(F)(F)C(F)(F)OC(F)(F)C(F)(F)OC(F)(F)F	–	34.4 µM (active)
FC(F)(F)C(F)(C(F)(F)F)C(F)(F)C(F)(F)CC1CO1 (centres undefined)	inactive	–
O=C(O)C(F)(F)C(F)(F)C(=O)O	inactive	–
NC(=O)C(F)(F)C(F)(F)F	inactive	–
COC(=O)C(F)(F)C(F)(F)OC(F)(C(F)(F)F)C(F)(F)OC(F)=C(F)F (centres undefined)	inactive	–
O=S(=O)(F)C(F)(F)C(F)(F)C(F)(F)C(F)(F)C(F)(F)C(F)(F)C(F)(F)C(F)(F)F	inactive	–
O=C(O)C(F)(F)OC(F)(F)C(F)(F)OC(F)(F)F	inactive	–
O=C(O)C=CC(F)(C(F)(F)F)C(F)(F)F	inactive	–
CC(O)C(F)(F)C(F)(F)F (centres undefined)	inactive	–
O=C(O)C(F)(F)OC(F)(F)C(F)(F)OC(F)(F)C(=O)O	inactive	–
OCC(F)(F)OC(F)(F)C(F)(F)OC(F)(F)CO	inactive	–
O=C(O)C(F)(OC(F)(F)C(F)(F)C(F)(F)F)C(F)(F)F (centres undefined)	inactive	–
C=CC(=O)OCC(F)(F)C(F)F	inactive	–

experiment: CCTE_Padilla_ZF_Score.Living: CCTE's 144 Hour Post-fertilization zebrafish Assay Score for Viability, Padilla Lab (AID 2284410);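 note: larval death at 6 dpf judged by absent heartbeat or coagulation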
Outline: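 Mortality at 6 dpf, judged as absent heartbeat or coagulation by two blinded observers, after sealed static exposure beginning at 6–8 hpf at 26C. Larvae were rinsed free of chemical at 5 dpf, and activity was fitted relative to DMSO.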

SMILES	AC50	outcome
OCC(F)(F)OC(F)(F)C(F)(F)OC(F)(F)C(F)(F)OC(F)(F)CO	32.1 µM (active)	–
OCC(F)(F)OC(F)(F)C(F)(F)OC(F)(F)C(F)(F)OC(F)(F)F	88.8 µM (active)	–
FC(F)(F)C(F)(C(F)(F)F)C(F)(F)C(F)(F)CC1CO1 (centres undefined)	–	inactive
O=C(O)C(F)(F)C(F)(F)C(=O)O	–	inactive
NC(=O)C(F)(F)C(F)(F)F	–	inactive
COC(=O)C(F)(F)C(F)(F)OC(F)(C(F)(F)F)C(F)(F)OC(F)=C(F)F (centres undefined)	–	inactive
O=S(=O)(F)C(F)(F)C(F)(F)C(F)(F)C(F)(F)C(F)(F)C(F)(F)C(F)(F)C(F)(F)F	–	inactive
O=C(O)C(F)(F)OC(F)(F)C(F)(F)OC(F)(F)F	–	inactive
O=C(O)C=CC(F)(C(F)(F)F)C(F)(F)F	–	inactive
CC(O)C(F)(F)C(F)(F)F (centres undefined)	–	inactive
O=C(O)C(F)(F)OC(F)(F)C(F)(F)OC(F)(F)C(=O)O	–	inactive
OCC(F)(F)OC(F)(F)C(F)(F)OC(F)(F)CO	–	inactive
O=C(O)C(F)(OC(F)(F)C(F)(F)C(F)(F)F)C(F)(F)F (centres undefined)	–	inactive
C=CC(=O)OCC(F)(F)C(F)F	20.7 µM (active)	–

experiment: CCTE_Padilla_ZF_Score.General: CCTE's 144 Hour Post-fertilization zebrafish Assay Score for General Malformation, Padilla Lab (AID 2284411)
Outline: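 Malformation, death and hatching were scored at 6 dpf by two blinded observers under a stereo microscope. Embryos were dosed singly from 6-8 hpf in sealed plates of 10% Hanks' at 26C and rinsed on 5 dpf; DMSO baseline.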

SMILES	outcome	AC50
OCC(F)(F)OC(F)(F)C(F)(F)OC(F)(F)C(F)(F)OC(F)(F)CO	inactive	–
CCCCC(CC)COP(=O)(Oc1ccccc1)Oc1ccccc1 (centres undefined)	–	3.23 µM (active)
OCC(F)(F)OC(F)(F)C(F)(F)OC(F)(F)C(F)(F)OC(F)(F)F	–	16.2 µM (active)
Nc1ccc([N+](=O)[O-])cc1Cl	inactive	–
FC(F)(F)C(F)(C(F)(F)F)C(F)(F)C(F)(F)CC1CO1 (centres undefined)	inactive	–
Cc1c([N+](=O)[O-])cc2c(c1[N+](=O)[O-])C(C)(C)CC2(C)C	–	2.8 µM (active)
O=C(O)C(F)(F)C(F)(F)C(=O)O	inactive	–
O=P(OCC(Br)CBr)(OCC(Br)CBr)OCC(Br)CBr (centres undefined)	–	2.01 µM (active)
O=c1ssc(Cl)c1Cl	inactive	–
CCOP(=S)(OCC)SCSc1ccc(Cl)cc1	–	8.15 µM (active)
NC(=O)C(F)(F)C(F)(F)F	inactive	–
CC(C)Nc1ccc(Nc2ccccc2)cc1	–	2.6 µM (active)
COC(=O)C(F)(F)C(F)(F)OC(F)(C(F)(F)F)C(F)(F)OC(F)=C(F)F (centres undefined)	inactive	–
N#Cc1c(-c2ccc(Cl)cc2)[nH]c(C(F)(F)F)c1Br	inactive	–
c1ccc2c(c1)sc1ccccc12	inactive	–
O=S(=O)(F)C(F)(F)C(F)(F)C(F)(F)C(F)(F)C(F)(F)C(F)(F)C(F)(F)C(F)(F)F	inactive	–
O=C(O)C(F)(F)OC(F)(F)C(F)(F)OC(F)(F)F	inactive	–
O=C(O)C=CC(F)(C(F)(F)F)C(F)(F)F	inactive	–
CC(O)C(F)(F)C(F)(F)F (centres undefined)	inactive	–
O=C(O)C(F)(F)OC(F)(F)C(F)(F)OC(F)(F)C(=O)O	inactive	–
OCC(F)(F)OC(F)(F)C(F)(F)OC(F)(F)CO	inactive	–
CCOP(=S)(OCC)SCS(=O)(=O)CC	–	65.2 µM (active)
O=S1(=O)OCC2C(CO1)C1(Cl)C(Cl)=C(Cl)C2(Cl)C1(Cl)Cl (centres undefined)	–	0.165 µM (active)
CC(C)(C)c1ccccc1OP(=O)(Oc1ccccc1)Oc1ccccc1	–	8.75 µM (active)
O=C(O)C(F)(OC(F)(F)C(F)(F)C(F)(F)F)C(F)(F)F (centres undefined)	inactive	–
C=CC(=O)OCC(F)(F)C(F)F	–	7.91 µM (active)
